From PubChem BioAssay
This is a sample that favours compounds with a hit; in the whole collection about 7.3% have one here.
FLuc modulator – inhibits or activates purified firefly luciferase, miR-21 counter-screen; P08659; purified FLuc, Km substrates, luminescence inhibition; Potency, µM (top dose mostly 57.5 µM), for the others: top-dose activity change, negative = inhibition, most hits filed as inhibitors; hit rate 6.9% among 360,000;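 further: plate controls were vehicle for no effect and reference inhibitor for full effect; nearly all actives have a fitted effect of over 55% in size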
Target sequence (P08659 whole entry, looked up): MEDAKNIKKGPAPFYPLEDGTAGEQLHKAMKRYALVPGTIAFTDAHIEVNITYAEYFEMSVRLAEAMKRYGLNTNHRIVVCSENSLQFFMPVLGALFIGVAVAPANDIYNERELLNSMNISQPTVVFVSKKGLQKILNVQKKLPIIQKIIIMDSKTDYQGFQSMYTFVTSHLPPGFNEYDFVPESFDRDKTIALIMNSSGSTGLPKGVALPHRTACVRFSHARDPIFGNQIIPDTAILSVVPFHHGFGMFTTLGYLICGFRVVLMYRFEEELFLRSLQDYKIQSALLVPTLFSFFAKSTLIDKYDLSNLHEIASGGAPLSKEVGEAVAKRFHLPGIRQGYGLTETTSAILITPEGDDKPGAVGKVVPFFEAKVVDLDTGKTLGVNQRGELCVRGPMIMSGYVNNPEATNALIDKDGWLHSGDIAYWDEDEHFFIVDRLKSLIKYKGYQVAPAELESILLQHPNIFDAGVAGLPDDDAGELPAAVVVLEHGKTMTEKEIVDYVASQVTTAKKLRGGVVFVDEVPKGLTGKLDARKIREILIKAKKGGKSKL
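Purified P. pyralis luciferase (10nM final) with 10uM D-luciferin and 10uM ATP (Km levels) in 50mM Tris acetate pH 7.5, 10mM Mg acetate, 0.01% Tween-20, 0.05% BSA; qHTS 6-point titration, ~60 µM downward; luminescence read.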
NPC1 prom act – activators of NPC1 promoter; Huh7 NPC1 promoter luciferase reporter, 24 h; AID 485313; hit rate 2.4% among 320,000; Potency, µM (highest dose often 9.22 µM), without a hit: at the highest dose activation, actives largely listed as activators; further: % of control where 0% means no effect; nearly all actives have a fitted effect of over 60% in size
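Huh7 cells stably carrying NPC1 promoter–luciferase, plated in Opti-MEM with 10% FBS for 2 h, were exposed to compound in DMSO for 24 h at 37 °C; luciferase reagent was added for 10 min and luminescence read.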
Rab9 prom act – activators of Rab9 promoter; Huh7 Rab9 promoter-luciferase reporter, luminescence, 24 h; Potency, µM (doses to about 9.22 µM), for inactives: at the top dose activation, negative = inhibition, usual class: activators; hit rate 2.8% among 320,000; further: % of control where 0% means no effect; nearly all actives have a fitted effect of over 60% in size
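Huh7 reporter line, Rab9 promoter upstream of luciferase. Compound exposure 24 h at 37 °C in reduced-serum medium with 10% FBS. Read-out: luminescence.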
SMN2 splice enh – SMN2 splice variant enhancement. HEK293 SMN2-luciferase splicing reporter, luminescence, 30-36 h. Potency, µM (highest dose often 46.1 µM), for the others: top-dose activity change, positive = activation, hits mostly activators. hit rate 2.8% among 210,000; further: % of control where 0% means no effect; nearly all actives have a fitted effect of over 55% in size
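qHTS luciferase splicing reporter: luminescence rises when SMN2 exon 7 is included in transfected HEK293 cells. Compound exposure lasted 30-36 h at 37C, with 4.5 mM final sodium butyrate as control, followed by a ONE-Glo read.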
Luc counter – Kinase-Glo luciferase inhibition (counter-screen). Q27757. Kinase-Glo luciferase, ATP luminescence, 8 min. Potency, µM (series often up to 38.3 µM), for inactives: at the top dose activity change, negative = inhibition, hits mostly inhibitors. hit rate 0.28% among 200,000. AID 1379; further: on the % scale 0 is the no-effect control and ±100 the full control effect; nearly all actives have a fitted effect of over 60% in size
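Kinase-Glo luciferase light output from ATP and luciferin was measured with 10 uM ATP, within the enzyme's linear range. Buffer: 50 mM imidazole pH 7.2, 50 mM KCl, 7 mM MgCl2, 0.01% Tween 20, 0.05% BSA; luminescence read after 8 min at ambient temperature.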
Starred values were filed as active, the others as inactive; ? = inconclusive; / = no result given; [ ] = another dose, or the depositor's remark. The call rests on the fitted dose curve; in most records, active means well fitted curve in the direction sought with a large enough effect; inconclusive means small, poorly fitted or top-dose-only effect, or another doubt; inactive means no such curve, though single readings can be large; an effect the other way counts as inactive or inconclusive. Potency means the concentration at half of the fitted maximal effect.

SMILES | FLuc modulator | NPC1 prom act | Rab9 prom act | SMN2 splice enh | Luc counter
CCOc1ccc(CCNC(=O)c2nnc(Cc3cc(OC)c(OC)c(OC)c3)o2)cc1OCC | -6% | / | / | -13% | /
C(=N\N=C\c1ccccc1)/c1ccccc1 | 0.95µM* | 1% | 21% | 7% | -27%
CN(C(=O)CSc1nc2ccc(NC(=O)c3cccs3)cc2s1)c1ccccc1 | -16% | / | / | / | /
C=CCSc1nnc2c(n1)[nH]c1c(C)cccc12 | 9.5µM* | 3.5µM* | ? | -19% | 10%
CC(C)Oc1ccc(C(=O)NC2CCCCC2)cc1 | 11µM* | 2.8µM* | 4µM* | ? | -4%
COc1cccc(NC(=O)Nc2ccc(Cc3ccncc3)cc2)c1 | 17µM* | 0% | -2% | -35% | 2%
COc1ccc(-c2[nH]ncc2C(=O)NCc2ccc(F)cc2)cc1 | -9% | / | / | -10% | /
COc1ccc(Cc2nc3ccccc3n2C)cc1 | -10% | -2% | -2% | -15% | -1%
C1=C(c2ccc(-c3ccccc3)cc2)Nc2ncnn2C1c1ccco1 (centres undefined) | 21µM* | 2.8µM* | 3.2µM* | 24% | -7%
CN=c1scc(-c2ccccc2Br)n1/N=C/c1ccc[nH]1 | 1.1µM* | ? | ? | / | -9%
O=C(COC(=O)c1cccnc1Cl)Nc1ccc2c(c1)OCCO2 | 8.5µM* | -2% | -2% | 5% | -3%
COC(=O)/C(=C1/Oc2ccc(C(C)(C)C)cc2S1)C(F)(F)F | 4.8µM* | ? | ? | -16% | 1%
CCC(=O)Nc1ccc(C(=O)COC(=O)Cc2ccsc2)cc1 | 11µM* | -5% | 3% | / | /
CN1CCc2c(sc3c2C(=O)NC(c2ccc(C(C)(C)C)cc2)N3)C1 (centres undefined) | ? | / | / | 6% | /
Cc1ccc(/C=C/C(=O)c2ccc(N3CCOCC3)cc2)s1 | 0.34µM* | ? | ? | 22µM* | ?
CC(C)n1c(=O)c2oc3ccccc3c2n(Cc2ccccc2F)c1=O | -18% | / | / | / | /
CCN(CC)c1ccc(/C=N/NC(=O)c2ccccn2)cc1 | 2.4µM* | 0.45µM* | 0.71µM* | / | /
COc1ccc(NC(=O)Nc2cccs2)cc1OC | 21µM* | 18% | 20% | -7% | -5%
Cc1ccc(OCc2cc(C(=O)NC(C)Cc3cnccn3)no2)cc1C (centres undefined) | -21% | -5% | 4% | / | /
Cc1cccc(-c2cc(N)n(-c3ccccc3)n2)c1 | 4.3µM* | 1.3µM* | 0.79µM* | 11µM* | -24%
CCS(=O)(=O)N1CC(=O)N(c2ccc(C)c(C)c2)C(C)(C(=O)NC2CCCCC2)C1 (centres undefined) | -2% | / | / | / | /
Cc1ccc(Cn2c(C)c3cnn(CC(=O)N4CCN(c5cc(C)ccc5C)CC4)c(=O)c3c2C)cc1 | ? | / | / | -39% | /
Cc1cccc(OCCCC(=O)Nc2ccc(N(C)C)cc2)c1 | 8.5µM* | ? | ? | 0% | -2%
C=CCn1cccc(C(=O)Nc2ccc(OCC)cc2)c1=O | 17µM* | ? | ? | -21% | -3%
COc1ccc(/C=N/NC(=O)c2cccc(NC(=O)c3ccccc3Cl)c2)cc1 | 5.4µM* | -19% | -2% | / | /
SMILES | FLuc modulator | NPC1 prom act | Rab9 prom act | SMN2 splice enh | Luc counter
CCN(CC)C(=O)c1cc2c(=O)c3cc(Cl)ccc3oc2nc1C | ? | 0% | 1%[1.84 µM] | 11% | -4%
COc1cccc(NC(=O)Nc2cccc(-c3cn4cccnc4n3)c2)c1 | 6.7µM* | / | / | -7% | /
Cn1c(C(=O)NCCCN2CCCCCC2)cc2c(=O)n(C)c3ccccc3c21 | 0% | -2% | -9% | 13µM* | 5%
C/C(O)=C1\C(=O)[C@@H]2[C@H]3c4c[nH]c5cccc(c45)C[C@H]3C(C)(C)N2C1=O | / | / | / | -5% | /
Cc1cc(OCc2cc(C(=O)N(C)C(C)c3ccccn3)no2)cc(C)c1Cl (centres undefined) | 19µM* | ? | ? | / | /
CSc1ccc(/C=C/c2nc3ccccc3n2S(=O)(=O)c2ccc(F)c(C)c2)cc1 | 0.27µM* | / | / | / | /
NCCOB(c1ccccc1)c1ccccc1 | / | / | / | -25% | -5%
CC(C)C(=O)O/N=C(\N)c1ccccn1 | -5% | 3% | -1% | 6% | -2%
N/C(=N\OC(=O)c1cccnc1)c1ccc(Cl)cc1Cl | ? | 12% | ? | 13% | 1%
CC(C)C(=O)OCC(=O)Nc1ccc(N=Nc2ccccc2)cc1 | ? | 2.5µM* | 0.79µM* | 11µM* | 4%
Cc1ccc(C(=O)COC(=O)C2CCC2)cc1 | 0.38µM* | 0% | -3% | / | /
Cc1ccc(NCC(=O)N/N=C/c2cc3ccccc3nc2Cl)cc1 | 15µM* | -2% | -4% | -6% | -7%
COc1cc(C(c2c(C)[nH][nH]c2=O)c2c(C)[nH][nH]c2=O)ccc1OCc1ccc([N+](=O)[O-])cc1 | -20% | 19% | 0% | 18µM* | 20%
CC(=O)Nc1ccc(C(=O)COC(=O)C2CC3CCCC(C2)C3=O)cc1 (centres undefined) | -3% | -1% | 0% | / | /
Cc1ccc(-c2nnc(SCC(=O)N3CCCC3)o2)cc1C | 15µM* | ? | 3.5µM* | 11µM* | -4%
CCOC(=O)N1CCN(C(=O)CSc2nc(-c3cccc(C)c3)ns2)CC1 | 17µM* | -1% | -7% | 0% | -4%
O=C(CSc1nnc(-c2cccnc2)n1Cc1ccco1)Nc1nc(-c2ccc(F)cc2)cs1 | 15µM* | 1% | -2% | -53% | 1%
COc1ccc(NCc2ccccc2-c2nnc(-c3ccccc3)o2)cc1Cl | ? | / | / | 10% | /
Cc1ccc(OCCSc2nc3ccccc3n2CC(=O)N2CCOCC2)cc1C | -1% | / | / | / | /
CCOC(=O)c1cc(-c2ccccc2)n(CC(=O)NC2CCC(C)CC2)c1C (centres undefined) | -2% | / | / | / | /
CCCCNC(=O)C1CC(c2cccc([N+](=O)[O-])c2)=NO1 (centres undefined) | 11µM* | 2.8µM* | 2.8µM* | ? | -4%
CCC1CN(C(=O)Nc2cc(OC)cc(OC)c2)c2ccccc2S1 (centres undefined) | -11% | / | / | / | /
Cc1cc2nc(-c3ccc(NC(=O)c4ccc(OCC(C)C)cc4)cc3)oc2cc1C | -12% | / | / | 1% | /
CC(C)n1cc(NC(=O)c2cc(-c3ccccc3)on2)cn1 | 15µM* | -16% | -9% | 6% | -6%
COc1cccc(C(=O)Nc2cccc(NC(=O)c3ccc(Cl)cc3Cl)c2)c1 | 7.6µM* | / | / | -9% | /
SMILES | FLuc modulator | NPC1 prom act | Rab9 prom act | SMN2 splice enh | Luc counter
Cc1oc(C(C)(C)C)cc1C(=O)Nc1cccc(/C=C/C(=O)O)c1 | 12µM* | -3% | -19% | 0% | -2%
CC(C)CN(CC(C)C)c1nc(-c2ccc(Cl)cc2)nc2ccccc12 | -1% | / | / | 2% | /
Cc1cc(NC(=O)CSc2nc3c(cc2C#N)CCC3)no1 | ? | 0.5µM* | 0.5µM* | / | /
Clc1cc(Cl)cc(Cl)c1 | / | / | / | -8% | /
COc1ccc(N2CCN(c3oc(-c4ccccc4C)nc3S(=O)(=O)c3ccccc3)CC2)cc1 | 0% | / | / | -6% | /
O=C(Cn1c(=O)nc(-c2ccccc2)c2ccccc21)NCCc1ccccc1 | 5% | / | / | / | /
COc1ccc(N2Cc3ccc(C(=O)N/N=C\c4ccc(O)cc4O)cc3C2)cc1 | 15µM* | ? | ? | / | /
Cc1ccccc1NC(=O)/C(C#N)=C\c1cc(C)n(-c2ccc(C(=O)O)cc2)c1C | -14% | -3% | -1% | / | /
Cc1ccc(/C=N/c2sc3c(c2C(N)=O)CCCC3)o1 | 11µM* | ? | 4µM* | ? | -4%
CS(=O)(=O)N1CCc2cc(S(=O)(=O)NCc3ccccc3Cl)ccc21 | 0% | / | / | / | /
